The record followed here is PubChem BioAssay (NCI).

About 83,000 compounds went through this panel and 20% of them were active in at least one assay; those are over-represented in the sample as a whole.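 Growth was measured after 48 h exposure to one concentration of compound in 96-well plates. Values under 10 count as active.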 Active and inactive are the calls of the source.

In the assay the test system is MDA-MB-468 breast. The assay can be described thus: NCI-60 one-dose screen, 48 h (100 = growth as untreated, 0 = no growth, -100 = all killed). The settings on record: 10 µM unless noted.
In the case of `O=S(=O)(NCCNc1nccc(-n2cnc3ccccc32)n1)c1ccc(C(F)(F)F)cc1`, the growth is 26.4% (inactive).

For `O=C(Nc1cc(-c2ccccc2)[nH]n1)c1ccc(Cl)cc1`, the growth was 73% (inactive).

With `N#Cc1c(Oc2ccc([N+](=O)[O-])cc2)nc2sc3cc(Cl)ccc3n2c1=N`, the growth was -39.8% (active).

For `N#C/C(=C\c1ccc(Br)cc1)n1nnc2cc(Cl)c(Cl)cc21`, the growth is -5.24% (active).

Regarding `COc1ccc(C(=O)c2sc3nc4c(c(-c5cccnc5)c3c2N)CCCC4)cc1OC`, the growth was 102% (inactive).

On to `O=C1C=CC(=O)N1c1ccccc1`, for which the growth was 106% (inactive).

On to `COC(=O)[C@]12CC[C@@H](C)[C@H](C)[C@@H]1C1=CC[C@@H]3[C@@]4(C)C(C=O)=C[C@@](C)(COC(C)=O)[C@@H]4C(=O)C[C@@]3(C)[C@]1(C)CC2`, for which the growth is 33.6% (inactive).

In the case of `Oc1c(C(Nc2ccccc2)c2ccccc2)ccc2cccnc12` (stereo not given), the growth was 17.8% (inactive).

As to `O=C(CNS(=O)(=O)Cc1ccccc1)NNc1ccccc1`, the growth was 79.4% (inactive).

With `N#CC1C=Cc2c(ccc3ccccc23)N1C(=O)c1ccccc1` (stereo not given), the growth is -10.5% (active).

For `C=C(CNCCc1ccc(O)cc1)[C@@H]1CC[C@]2(CO)CC[C@]3(C)[C@H](CC[C@@H]4[C@@]5(C)CCC(NCCc6ccc(O)cc6)C(C)(C)[C@@H]5CC[C@]43C)[C@@H]12` (stereo not given in full), the growth is -74.6% (active).

Consider `CN(C)c1ccc(/C=C/c2nccc3ccccc23)cc1`, for which the growth is -1.08% (active).

For the compound `O=S(=O)(Nc1ccc(Cl)c(C(F)(F)F)c1)c1ccc(-c2cnc(C3CC3)o2)cc1`, the growth is -7.54% (active).

As to `Cc1ccc(C(=O)c2ccc(CC(=O)N=Nc3c(O)[nH]c4ccc(Br)cc34)n2C)cc1`, the growth is 96.6% (inactive).

For the compound `COc1ccc([C@H]2c3cc(OC)c(OC)cc3C=C(C=O)C2CO)cc1OC` (stereo not given in full), the growth is 41% (inactive).

Consider `COc1cc(Cl)cc(-c2nn(-c3cccc(NC(=O)c4ccc(Cl)c(Cl)c4)c3)cc2-c2ccncc2)c1`, for which the growth was 54.6% (inactive).

In the case of `COc1c(N2CC3CCCNC3C2)c(F)cc2c(=O)c(C(=O)N/N=C/c3ccc(Br)cc3)cn(C3CC3)c12` (stereo not given), the growth is 97% (inactive).

`Cn1ccnc1C(=O)/C=C/c1ccc(CC(=O)NC2CCCCC2)cc1`: the growth was -6.65% (active).

Consider `COc1cc2ncnc(Nc3ccc(S(=O)(=O)Nc4cc(C)on4)cc3)c2cc1OCCCN1CCN(c2ccc(F)cc2)CC1`, for which the growth was 103% (inactive).

In the case of `Cc1ccc(C=C2C(Cl)=C(Cl)C(Cl)=C2Cl)cc1`, the growth is -59.4% (active).

For the compound `CCCCCCCCCCCCCCCCCCOc1ccccc1CC(=O)OCC[N+]1(C)CCOCC1`, the growth is 51.9% (inactive).

As for `O=C(c1cccc(F)c1)n1ccc2cc(NC(=S)Nc3cccnc3)ccc21`, the growth is 91.9% (inactive).

Regarding `Cc1ccc(Cc2cnc(NC(=O)CN3C(=O)/C(=C\c4ccccc4)SC3=S)s2)cc1`, the growth is 105% (inactive).

Turning to `Cc1ccc(NC(=O)CNc2cc(C(N)=O)cc(F)c2C)c(Cl)c1`, the growth was 105% (inactive).

As to `Cn1ccnc1C(=O)/C=C/c1ccc(C(=O)Nc2ccc(NC(=O)CCNC(=O)c3csc(Br)n3)cc2)cc1`, the growth is 48.4% (inactive).

Take `CCC1=CCC[C@@]2(C)CCC[C@@]3(C)CCCC(C)(C)[C@]1([O-])[O+]32`: the growth is 94.5% (inactive).

`Cc1ccc2c(c1)Nc1ccc(C)cc1C2(C)C`: the growth is 101% (inactive).

Turning to `COc1ccc(-c2nc3ccccn3c2-c2nnc(-c3cc(OC)c(OC)c(OC)c3)o2)cc1`, the growth was 44.3% (inactive).

Consider `COc1ccc(C2CC(c3cccc(OC)c3)=NN2C(=O)c2cc(OC)c(OC)c(OC)c2)cc1` (stereo not given), for which the growth is 29.2% (inactive).

In the case of `COc1cc(CSc2nc3ccc(C)cc3c(=O)n2-c2ccccc2)cc(OC)c1OC`, the growth is -8.37% (active).

With `Nc1cc(-c2ccncc2)c[nH]c1=O`, the growth was 117% (inactive).

Take `CC/C=C\C[C@H](O)C/C=C1/C(=O)C=C[C@@]1(C)C/C=C\CCCC(=O)OC`: the growth was 105% (inactive).

With `O=C1/C(=C/C=C/c2ccco2)SC(=S)N1Cc1ccccc1`, the growth is 58.5% (inactive).

Take `Cc1cc(O)c(C(C)C)cc1Cl`: the growth was 114% (inactive).

On to `CCN1C(=O)N(CC)C2C1NN=c1s/c(=C\c3ccc(Br)cc3)c(=O)n12` (stereo not given), for which the growth was 7.21% (active).

As for `CCN(CC)c1ccc(/C=N/NC(=O)c2ccc(NS(C)(=O)=O)cc2)c(O)c1`, the growth is -10.8% (active).

Turning to `Cn1cc(-c2nonc2-c2cn(C)c3ccc(F)cc23)c2cc(F)ccc21`, the growth was 60.1% (inactive).

With `CCCCCCCCCCCCCC(=S)NCCCC[C@H](NC(=O)OCc1ccccc1)C(=O)Nc1ccccc1`, the growth is 27.1% (inactive).

In the case of `CCOC(=O)c1c(C)nc2c(c1N)CC(=O)N2Cc1ccc(OC)cc1`, the growth was 36.2% (inactive).

With `CN(c1ccccc1)c1ncnc2c1ncn2C`, the growth is 113% (inactive).
